DT40 TDP1 CPT – DT40-hTDP1 cell growth loss with CPT. AID 686979. chicken DT40 Tdp1-/-;hTDP1 cells + 20 nM CPT, ATP luminescence, 48 h. Potency, µM (doses to about 46.2 µM), inactives show at the highest dose activity change, negative = growth inhibition, hits mostly inhibitors. 12% of 420,000 active; further: potency means the concentration at half of the fitted maximal effect; on the % scale 0 is the no-effect control and ±100 the full control effect; nearly all actives have a fitted effect of over 55% in size
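Chicken DT40 Tdp1-/- cells stably complemented with human TDP1 were seeded at 400 cells/well in medium containing 20 nM camptothecin, exposed to pin-transferred compounds, and grown at 37 °C for at least 48 hr. Viability was read as ATP luminescence.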
IL1B secr inh – inhibitors of inflammasome signaling (IL-1 beta secretion). THP-1 LPS/ATP IL-1B secretion, AlphaLISA, 16 h; stronger effect = lower value. activity change, % at 57.5 µM. 4.7% of 360,000 active; in the data active means activity change below about -50%; inconclusive means mostly about -30% to -49%; further: on the % scale 0 is the no-effect control and ±100 the full control effect
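THP-1 cells pretreated 1 hr with compounds (up to 57.5 uM final), then stimulated with LPS (250 ng/mL final) plus ATP (1.25 mM final); secreted IL-1B measured by AlphaLISA after 16 hr, decreased signal indicating inhibition.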
HepG2 viability – HepG2 cytotoxicity, counter-screen for TGF-b inhibitors | HepG2 CAGA-GFP viability, ATP luminescence, 18 h | Potency, µM (highest dose often 46.1 µM), inactives show at the highest dose activity change, negative = cytotoxicity, hits mostly cytotoxic | 0.76% of 410,000 active; further: potency means the concentration at half of the fitted maximal effect
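CellTiter-Glo luminescence gave cytotoxicity after 18 hours at 37 degrees C. The cells were HepG2 CAGA-GFP in 1% FBS DMEM, stimulated with 500 pg/mL TGF-beta after compound addition. %Activity was normalised to no-cell wells (complete cell-killing) and DMSO (no toxicity), and curves were fitted and classified.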
TGFb inhibitor – blocks TGF-b signaling. HepG2 CAGA-GFP TGF-b/SMAD3 reporter, GFP fluorescence, 18 h; TGF-beta stimulated, 500 pg/mL final. Potency, µM (titrated, usually from 46.1 µM), for the others: at the top dose activity, negative = inhibition, hits mostly inhibitors. 1.2% of 410,000 active. AID 588855; further: potency means the concentration at half of the fitted maximal effect; on the % scale 0 is the no-effect control and ±100 the full control effect; nearly all actives have a fitted effect of over 65% in size
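First, reporter cells (HEPG2 CAGA-GFP) rested 2 h at 37 degrees C. Next, compounds were pinned in and TGF-beta added to 500 pg/mL final. After 18 h, GFP was imaged per cell and summed per well.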
TDP1 inh – TDP1 (human) enzyme inhibition; 0.28% of 350,000 active; Potency, µM (top dose mostly 130 µM), without a hit: top-dose activity change, negative = inhibition, actives largely listed as inhibitors; recombinant TDP1, AlphaScreen DNA substrate cleavage; further: potency means the concentration at half of the fitted maximal effect; on the % scale 0 is the no-effect control and ±100 the full control effect; nearly all actives have a fitted effect of over 40% in size
Target sequence (Q9NUW8 whole entry, looked up): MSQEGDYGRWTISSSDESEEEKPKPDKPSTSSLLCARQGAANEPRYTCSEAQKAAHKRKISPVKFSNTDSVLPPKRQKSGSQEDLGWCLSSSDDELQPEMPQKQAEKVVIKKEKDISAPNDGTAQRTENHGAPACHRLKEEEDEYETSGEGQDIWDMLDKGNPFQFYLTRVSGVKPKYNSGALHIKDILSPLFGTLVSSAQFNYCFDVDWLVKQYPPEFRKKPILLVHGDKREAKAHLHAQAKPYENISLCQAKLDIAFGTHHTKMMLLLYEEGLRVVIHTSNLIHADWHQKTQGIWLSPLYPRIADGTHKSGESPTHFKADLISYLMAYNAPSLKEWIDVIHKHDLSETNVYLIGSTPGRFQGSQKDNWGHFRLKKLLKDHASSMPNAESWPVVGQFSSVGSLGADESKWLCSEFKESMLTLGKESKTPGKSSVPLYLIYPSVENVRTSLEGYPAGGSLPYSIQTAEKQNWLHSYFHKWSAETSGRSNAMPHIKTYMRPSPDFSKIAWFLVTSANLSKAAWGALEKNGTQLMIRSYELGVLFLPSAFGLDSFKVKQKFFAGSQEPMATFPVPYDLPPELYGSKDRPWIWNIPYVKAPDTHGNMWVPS
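Tdp1 1 nM final; 15 min RT w/ cpd; substrate 15 nM, 5 min; beads 10 ug/ml, 10 min; AlphaScreen read. Neg ctrl: no enzyme.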
TDP1 cell noCPT – qHTS for Inhibitors of human tyrosyl-DNA phosphodiesterase 1 (TDP1): qHTS in cells in absence of CPT. Potency, µM (doses to about 46.2 µM), for the others: at the highest dose activity change, negative = growth inhibition, usual class: inhibitors. DT40 Tdp1-/- hTDP1 cells, no CPT, ATP luminescence, 48 h. AID 686978, 2013. 15% of 420,000 active; further: potency means the concentration at half of the fitted maximal effect; on the % scale 0 is the no-effect control and ±100 the full control effect; nearly all actives have a fitted effect of over 55% in size
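Growth kinetics read by CellTiter-Glo luminescence after ≥48 hr at 37 °C. Cells: DT40 Tdp1-/- stably carrying human TDP1, 400 per well, compound exposure in the absence of CPT (DMSO vehicle).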
* = called active by the depositor; ? = inconclusive; / = no result given; [ ] = remark or other dose. Compounds with a hit are over-represented: about 18% of the library has one in this group of screens. Unless noted, the call rests on the fitted dose curve; in most records, active means well fitted curve in the direction sought with a large enough effect; inconclusive means small, poorly fitted or top-dose-only effect, or another doubt; inactive means no such curve, though single readings can be large; an effect the other way counts as inactive or inconclusive.

SMILES	DT40 TDP1 CPT	IL1B secr inh	HepG2 viability	TGFb inhibitor	TDP1 inh	TDP1 cell noCPT
CCOC(=O)C(Cc1ccc(O)cc1)NC(=O)CNC(=O)C(CC(C)C)NC(=O)OC(C)(C)C (centres undefined)	-2.4%	-98.7*	0.3%	-4.4%	2.6%	-16.6%
CCc1ccc(-c2nn(CC(=O)NC3CCCC3)c3c2cnc2ccc(C)cc23)cc1	-18.9%	/	-12.8%	5.9%	3.2%	-3.6%
COC(=O)[C@@H](NC(=O)N1CCC(Cc2ccccc2)CC1)C(C)C	-4.2%	-6.3	-29.7%	0.0%	/	-21.1%
COc1ccc(C(C)C)cc1S(=O)(=O)NC1CCCC1	?	16.7	-3.3%	-2.8%	-0.1%	-22.9%
CCCN(C(=O)CCOc1ccc(C(C)(C)C)cc1)c1c(N)n(Cc2ccccc2)c(=O)[nH]c1=O	?	-11.1	-5.9%	19.5%	/	?
O=C(Nc1ccncc1)c1cc(S(=O)(=O)N2CCCCC2)ccc1Cl	9.2µM*	25.1	-15.3%	-22.3%	-6.5%	?
CCN(CC)C(=O)c1cccc(-c2ccc(OC)cc2)c1	-28.5%	-4.7	4.6%	0.0%	5.2%	21.7%
COCc1nn2c(N)c(-c3ccccc3)cnc2c1-c1ccccc1	5.9%	-12.5	-1.3%	3.8%	/	-22.6%
COc1ccc([C@H]2CC(=O)C=C(c3ccc4ccn(C)c4c3)C2)cc1	?	?	-5.0%	-20.1%	4.1%	18.4µM*
CN(C)CCNC(=O)C(=O)Nc1ccc2c(c1)N(S(=O)(=O)c1cccs1)CCC2	16.4µM*	-29.0	-29.8%	3.2%	/	7.31µM*
COc1cc(CNS(=O)(=O)c2ccc3c(c2)CC(C)N3C(C)=O)cc(OC)c1OC (centres undefined)	10.3µM*	35.4	-0.3%	-17.9%	5.1%	?
COc1cccc(-c2cnc3c(NC=O)cc(-c4cc(C)c(O)c(C)c4)cn23)c1	3.66µM*	25.2	-19.5%	16.3%	/	4.61µM*
Cc1cc(C)nc(/N=C(\N)Nc2ccc(OCCC(C)C)cc2)n1	9.2µM*	-97.9*	43.9%	?	1.4%	11.6µM*
Cc1ccc(C)c(CSc2cn(CCNC(=O)c3ccccc3F)c3ccccc23)c1	?	/	-12.2%	?	8.4%	?
COc1ccc(-c2nn3c(=O)cc(CN4CCN(C(=O)Nc5ccc(C)c(Cl)c5)CC4)nc3s2)cc1	-12.9%	/	-2.0%	-0.8%	2.7%	-10.2%
CCN(CC)c1ccc(NC(=O)Nc2ccccc2)cc1	-8.0%	?	-20.8%	-7.7%	/	?
COc1ccc(NC(=O)C2=CC(c3ccc(OC)cc3)=NS(=O)(=O)N2C)cc1	?	-6.7	-25.9%	-4.5%	/	20.6µM*
CCCCOc1ccccc1C1CC(=O)Nc2cc(C)c(C)cc21 (centres undefined)	14.6µM*	/	-66.3%	?	0.0%	18.4µM*
CN(C)CC1C2CCC(C2)C1O (centres undefined)	-3.3%	-10.0	0.1%	-3.5%	/	?
Cc1ccc(N(CC(=O)NCc2ccc3c(c2)OCO3)C(=O)CCC(=O)Nc2ccccn2)cc1	-17.1%	0.0	-14.5%	-9.6%	4.7%[0.0935 µM]	?
CCc1noc(C)c1C(=O)Nc1nc(-c2cc(OC)ccc2OC)cs1	?	-10.6	-24.8%	-16.1%	-9.3%	20.6µM*
O=c1[nH]nc(CNc2ccc(O)cc2)c2ccccc12	?	-101.4*	10µM*	?	2.3%	20.6µM*
CN(C)S(=O)(=O)c1cccc(NC(=O)COc2ccccc2C(=O)NCc2ccccc2)c1	16.4µM*	-7.3	3.2%	9.0%	2.5%	?
S=C(Nc1ccccc1)Nc1nc2ccccc2n1CCOc1ccccc1	18.4µM*	-105.8*	-44.9%	4.8%	11.8%	16.4µM*
CCN(CC)C(=O)COCc1cc(-c2ccc3c(c2)OCO3)on1	-18.5%	7.7	-12.5%	-11.2%	/	?
SMILES	DT40 TDP1 CPT	IL1B secr inh	HepG2 viability	TGFb inhibitor	TDP1 inh	TDP1 cell noCPT
CCOC(=O)N1Cc2cc3ccccc3nc2C1	?	26.5	2.6%	9.6%	/	?
O=C(CN1C(=O)NC2(CCCC2)C1=O)Nc1cc(Cl)ccc1N1CCCCC1	-12.9%	0.0	-16.5%	-1.8%	4.6%	-25.3%
CCOc1nc(Nc2ccc([N+](=O)[O-])cc2)nc(NC(C)(C)C)n1	6.7%	-26.0	-26.8%	-29.9%	2.7%	-7.6%
O=c1[nH]nc(CNc2ccc(Cl)cc2Cl)c2ccccc12	?	3.7	-45.5%	?	4.8%	?
CC(C)(C)C1CCN2CCCC(c3ccccc3)(C1)C2=O (centres undefined)	-6.5%	25.7	/	/	/	?
O=C(Nc1ccccc1Cl)C1CCCN(c2ncnc3c2nc2n3CCCCC2)C1 (centres undefined)	?	-62.6*	-24.4%	-26.8%	1.5%	14.6µM*
Cc1ccc(C)c(N2N=C(C(=O)NCCN3C(=O)S/C(=C\c4cccnc4)C3=O)CCC2=O)c1	-29.3%	-8.4	1.0%	9.5%	6.0%	?
O=C(NC(c1ccc(-c2ccccc2)cc1)c1cnccn1)C1CCN(CCN2C(=O)c3ccccc3C2=O)CC1 (centres undefined)	23.1µM*	-1.4	-47.7%	-2.0%	/	23.1µM*
COc1ccccc1N1CCN(C(CNS(=O)(=O)c2ccccc2)c2cccnc2)CC1 (centres undefined)	23.1µM*	13.9	-1.4%	0.0%	2.2%	18.4µM*
Cc1ccc(OCCC(=O)OCC(=O)N2CCN(S(=O)(=O)c3ccc(C)cc3)CC2)cc1	-8.9%	-1.6	13.0%	27.3%	-3.1%	?
COc1cc(NC(=O)N2CCC3(CC2)Nc2ccccc2-n2cccc23)cc(OC)c1OC	20.6µM*	/	-17.1%	-0.3%	10.8%	?
O=C(NCc1ccccc1Cl)c1ccc2c(c1)N(Cc1ccccc1)CCS2	13µM*	/	-5.9%	-0.2%	3.8%	18.4µM*
